Data taken from PubChem BioAssay (NCI).
About 83,000 compounds went through this panel and 20% of them were active in at least one assay; those are over-represented in the sample as a whole.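 Note: values are percent growth. 100 is the growth of untreated cells, values between 100 and 0 indicate rising inhibition; between -100 and 0 indicates cell death.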 Activity calls are given as the source filed them. The calls were made as follows: active = growth percent below 10; inactive = the rest.

Legend:
Experiment in all cases: NCI-60 one-dose screen, 48 h (100 = growth as untreated, 0 = no growth, -100 = all killed)
Conditions in all cases: 10 µM unless noted
[1] = system: HCT-15 colon
[2] = system: HT29 colon
[3] = system: SNB-75 CNS
[4] = system: SNB-19 CNS
[5] = system: U251 CNS
[6] = system: PC-3 prostate
[7] = system: SK-MEL-5 melanoma
[8] = system: UACC-62 melanoma
[9] = system: LOX IMVI melanoma
[10] = system: SK-MEL-28 melanoma
[11] = system: SK-MEL-2 melanoma
[12] = system: EKVX NSCLC
[13] = system: SN12C renal
[14] = system: UO-31 renal
[15] = system: TK-10 renal
[16] = system: ACHN renal
[17] = system: CAKI-1 renal
[18] = system: A498 renal
[19] = system: CCRF-CEM leukemia
[20] = system: MOLT-4 leukemia

Measured: growth

O=C1NCCC12CCN(c1c(Cl)cncc1-c1ccc(O)cc1)CC2
inactive: [1] 105% | [2] 94.2% | [3] 112% | [4] 98.9% | [5] 94.9% | [6] 98.8% | [7] 94.4% | [8] 90.2% | [9] 87.7% | [10] 103% | [11] 105% | [12] 86.4% | [13] 99.6% | [14] 77.8% | [15] 86.9% | [16] 70.2% | [17] 90.3% | [18] 85% | [19] 98.9% | [20] 102%

O=C(O)[C@@H]1c2ccccc2-c2ccccc2[C@H]1C(=O)O
inactive: [1] 101% | [2] 102% | [3] 93.3% | [4] 100% | [5] 106% | [6] 90.9% | [7] 110% | [8] 96% | [9] 99.3% | [10] 102% | [11] 123% | [12] 100% | [13] 99.6% | [14] 66.3% | [15] 105% | [16] 98.7% | [17] 96.5% | [18] 96.6% | [19] 87.1% | [20] 107%

CC1=C(C(=O)OC(C)C)C(c2ccc3c(c2)OCO3)NC(=S)N1 (stereo not given)
inactive: [1] 100% | [2] 103% | [3] 95.2% | [4] 95.4% | [5] 102% | [6] 86% | [7] 98.5% | [8] 85.2% | [9] 97.3% | [10] 106% | [11] 102% | [12] 94.4% | [13] 105% | [14] 84.5% | [15] 98.1% | [16] 99.4% | [17] 93.8% | [18] 109% | [19] 105% | [20] 110%

O=C1NC(=O)c2c1c1c3ccccc3ccc1c1[nH]c3ccc(Br)cc3c21
active: [6] 3.55% | [7] -82.5% | [13] 9.28% | [14] 2.24% | [16] 1.55% | [18] -10.7% | [20] 9.35%
inactive: [1] 13.4% | [2] 26.4% | [3] 22.8% | [4] 23.8% | [5] 20.7% | [8] 29.9% | [9] 22.8% | [10] 44.4% | [11] 35.4% | [12] 18% | [15] 36.8% | [17] 15.8% | [19] 10.8%

N#Cc1cccc(-c2c(-c3ccc4ccccc4c3)oc3ccccc3c2=O)c1
inactive: [1] 33.9% | [2] 10.9% | [3] 51.1% | [4] 53.7% | [5] 45.6% | [6] 34.1% | [7] 31% | [8] 33.9% | [9] 50.7% | [10] 58% | [11] 59.1% | [12] 52.7% | [13] 68.3% | [14] 51.4% | [15] 73.1% | [16] 55.9% | [17] 45.5% | [18] 43.4% | [19] 27.6% | [20] 31%

COc1ccc2nc(NC(=O)CSc3nnc4n3S(=O)(=O)c3ccccc3N4C)sc2c1
inactive: [1] 101% | [2] 114% | [3] 93.5% | [4] 112% | [5] 102% | [6] 94.7% | [7] 95.1% | [8] 87.3% | [9] 92% | [10] 117% | [11] 50.6% | [12] 106% | [13] 99.5% | [15] 140% | [16] 100% | [17] 98.3% | [18] 121% | [20] 71.5%
active: [14] -72.5% | [19] 4.33%

COc1ccc(/C=C2\C(=O)N=C3N2NC(c2cc(Br)ccc2O)C=C(C)N3c2ccccc2)cc1 (stereo not given)
inactive: [1] 103% | [2] 106% | [3] 99% | [4] 93.8% | [5] 93.8% | [6] 92.1% | [7] 97% | [8] 90.6% | [9] 95% | [10] 99.1% | [11] 104% | [12] 105% | [13] 97.6% | [14] 81.6% | [15] 118% | [16] 99% | [17] 96.5% | [18] 94.1% | [19] 99.8% | [20] 97.4%

N#CC1CCc2c(c(-c3cn[nH]c3C(F)(F)F)nc3c(F)cc4[nH]ncc4c23)C1 (stereo not given)
inactive: [1] 86.1% | [2] 42.1% | [4] 32.7% | [5] 28.9% | [6] 43.6% | [9] 17.1% | [10] 24.9% | [12] 57.4% | [13] 25.7% | [14] 56.8% | [15] 19.4% | [16] 62.9% | [17] 25.6% | [19] 29.2% | [20] 19.8%
active: [3] -4.91% | [7] 6.54% | [8] 8.91% | [11] -34.6% | [18] -23.3%

CC(=O)OC[C@]12CCC(C)(C)C[C@H]1[C@@]1(O)[C@H](O)C[C@@H]3[C@@]4(C)CCCNC(C)(C)[C@@H]4CC[C@@]3(C)[C@]1(C)CC2
inactive: [1] 111% | [2] 109% | [3] 115% | [4] 97.4% | [5] 107% | [6] 102% | [7] 99.9% | [8] 105% | [9] 106% | [10] 108% | [11] 112% | [12] 101% | [13] 99.5% | [14] 85.8% | [15] 103% | [16] 109% | [17] 106% | [18] 86.5% | [19] 102% | [20] 104%

O=C(/C=C/c1cccs1)c1ccc(Cl)nc1
inactive: [1] 100% | [2] 101% | [3] 95.2% | [4] 102% | [5] 99.9% | [6] 104% | [7] 104% | [8] 97.2% | [9] 102% | [10] 105% | [11] 98% | [12] 102% | [13] 103% | [14] 93.5% | [15] 84.2% | [16] 106% | [17] 94% | [18] 85.6% | [19] 91.4% | [20] 99.6%

COc1cc(-c2nc(SCC(C)C)nc(Nc3cccc4ccccc34)c2C#N)cc(OC)c1OC
inactive: [1] 74.3% | [2] 89.9% | [3] 94.3% | [4] 106% | [5] 59.1% | [6] 57.1% | [7] 95.5% | [8] 86.5% | [9] 103% | [10] 110% | [11] 107% | [12] 98.7% | [13] 92.6% | [14] 67.9% | [15] 128% | [16] 98.4% | [17] 68.5% | [18] 74.3% | [19] 75% | [20] 64.3%

OCc1cccc(-c2ccc3ncc(-c4nc(NC5CC5)ncc4F)n3c2)c1
active: [1] 1.06% | [2] 4.87% | [3] -40.8% | [4] -0.451% | [5] -3.8% | [6] -10.3% | [7] -77.2% | [8] -84.4% | [9] -1.7% | [10] -45.5% | [11] -55.4% | [12] 2.69% | [13] -15.4% | [14] -14.1% | [16] -13.2% | [17] 1.44% | [18] -47.8% | [19] -2% | [20] -27.8%
inactive: [15] 13.5%

COc1cc(-n2cc(-c3cc(O)c(C/C=C(\C)CCC=C(C)C)c(O)c3)nn2)cc2c1O[C@]1(C)CC[C@@H](O)C(C)(C)[C@H]1C2
inactive: [4] 32.5% | [6] 16.2% | [10] 35.7% | [12] 28% | [13] 24.9% | [15] 40.2% | [16] 16.6% | [17] 12% | [18] 10.7%
active: [1] -12.2% | [2] -34.6% | [3] 7.34% | [5] 4.31% | [7] -61.4% | [8] -30.2% | [9] -79.9% | [11] -17.1% | [14] -53.8% | [19] 0.511% | [20] -0.403%

N#Cc1c(-c2cccs2)cc(-c2cccnc2)[nH]c1=O
inactive: [1] 102% | [2] 111% | [3] 102% | [4] 98.1% | [5] 96.9% | [6] 101% | [7] 102% | [8] 95.5% | [9] 97.5% | [10] 104% | [11] 113% | [12] 105% | [13] 95.2% | [14] 78% | [15] 109% | [16] 97.2% | [17] 96.1% | [18] 141% | [19] 94.7% | [20] 108%

O=C(CN1C(=O)CCC1=O)Nc1ncc(Cc2ccc(F)cc2)s1
inactive: [1] 102% | [2] 106% | [3] 94.3% | [4] 96.3% | [5] 97.5% | [6] 92.4% | [7] 99.6% | [8] 92.1% | [9] 94.3% | [10] 106% | [11] 100% | [12] 92.6% | [13] 98.8% | [14] 76% | [15] 101% | [16] 98.6% | [17] 91.5% | [18] 105% | [19] 105% | [20] 102%

C=C(CNCCc1ccc(O)cc1)[C@@H]1CC[C@]2(CO)CC[C@]3(C)[C@H](CC[C@@H]4[C@@]5(C)CCC(NCCO)C(C)(C)[C@@H]5CC[C@]43C)[C@@H]12 (stereo not given in full)
inactive: [18] 69.3%
active: [1] -80.9% | [2] -44.1% | [3] -97.8% | [4] -73.2% | [5] -83.7% | [6] -20.1% | [7] -94.2% | [8] -80.8% | [9] -84.1% | [10] -92.4% | [11] -81% | [12] -52.1% | [13] -70.3% | [14] -96.1% | [15] -80.6% | [16] -60.8% | [17] -77.2% | [19] -19.7% | [20] -19.2%
